Screening data: PubChem BioAssay, National Center for Advancing Translational Sciences (NCATS)
Only some compounds are listed: those with a hit (about 21% of all), similar ones and a draw of the others.
CHX counter: affects cycloheximide protein synthesis inhibition readout, counter-screen | cell reporter, cycloheximide protein synthesis inhibition counterscreen | max response, % | 300,000 tested, 12% active; in the data active = max response mostly above about 13%, no sharp cut-off; inactive = mostly below about 14%; also: read at 38.3 µM for the half of the compounds with a filed dose; 0% is about no effect
Sm TGR inh: blocks Schistosoma mansoni thioredoxin glutathione reductase. AID 485364. purified TGR, DTNB reduction, TNB absorbance 405 nm. 360,000 tested, 3% active. Q962Y6. Potency, µM (highest dose often 114 µM), inactives show at the highest dose activity change, negative = inhibition, actives largely listed as inhibitors; also: potency is read from the fitted curve at half-maximal effect; % is scaled to controls: 0 for no effect and ±100 for the full control effect; nearly all actives have a fitted effect of over 60% in size
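Kinetic colorimetric format: TGR-catalysed, NADPH-driven DTNB reduction monitored via TNB absorbance. Enzyme dispensed at 20 nM; compound exposure 15 min at room temperature before reaction start.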
Pf growth 48h: inhibits P. falciparum growth in the first generation, 48 h | 310,000 tested, 5.9% active | AID 504832 | Potency, µM (top dose mostly 28.7 µM), for inactives: at the top dose activity change, negative = inhibition, usual class: inhibitors | P. falciparum luciferase growth in erythrocytes, 48 h; also: potency is read from the fitted curve at half-maximal effect; % is scaled to controls: 0 for no effect and ±100 for the full control effect
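Luminescence readout; reporter = integrated firefly luciferase in P. falciparum. RBC culture at 2% hematocrit, 0.1% parasitemia final, 37 C/5% CO2; decreased signal taken as growth inhibition.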
NS1 inh: influenza NS1 inhibition; Potency, µM (top dose mostly 46.1 µM), inactives show at the top dose activity, positive = more growth; 270,000 tested, 0.4% active; calls by dose curve; also: potency is read from the fitted curve at half-maximal effect; actives are rising curves; nearly all actives have a fitted effect of over 50% in size
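Growth recovery, yeast-based: influenza A NS1 expressed in S. cerevisiae causes slow growth, and suppressors are detected by OD600. The parent strain without NS1 is used as positive control.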
Pf growth 96h: inhibits malaria parasite growth, 96 h; P. falciparum luciferase reporter growth, 96 h; Potency, µM (titrated, usually from 28.7 µM), for inactives: at the highest dose activity change, negative = inhibition, usual class: inhibitors; 320,000 tested, 6.9% active; AID 504834; also: potency is read from the fitted curve at half-maximal effect; % is scaled to controls: 0 for no effect and ±100 for the full control effect
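Luminescence readout: decreased luciferase signal marks inhibited growth of reporter-expressing P. falciparum in infected red cells (2% hematocrit, 0.05% parasitemia final), exposed to compound two generations (96 h, 37 C, 5% CO2).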
Shiga toxin inh: inhibitors of Shiga toxin in Vero cells; Vero cells, Shiga toxin protein synthesis inhibition reporter; inhibition, % at 38.7 µM; 290,000 tested, 9.2% active; in the data active = inhibition mostly above about 28%, no sharp cut-off; inactive = mostly below about 43%; also: 0% is about no effect
An asterisk follows results filed as active; i = inactive; ? = inconclusive; / = no result given; [ ] = remark or other dose. Unless noted, calls follow the shape of the dose curve; as a rule, active = well fitted curve in the direction sought with a large enough effect; inconclusive = small, poorly fitted or top-dose-only effect, or another doubt; inactive = no such curve, though single readings can be large; an effect the other way counts as inactive or inconclusive.

SMILES	CHX counter	Sm TGR inh	Pf growth 48h	NS1 inh	Pf growth 96h	Shiga toxin inh
COc1ccccc1N(Cc1ccccc1)S(=O)(=O)c1cccc(C(=O)O)c1	-2	6%	-3%	?	-21%	2
Cc1cc(C)nc(NC(=O)c2ccc([N+](=O)[O-])o2)n1	7	-21%	-6%	-5%	247%	13
COc1ccccc1CNC(=O)C1CCN(S(=O)(=O)N2CCCCC2)CC1	0	3%	0%	0%	-9%	-6
O=C(CN1Cc2ccccc2C1=O)Nc1ccc2c(c1)OCCO2	83*	1%	95%	2%	6%	85*
O=C(NC1CC1)C1CCN(S(=O)(=O)c2ccc(Cl)cc2)CC1	-5	-6%	1.7µM*	6%	7%	-18
Nc1nc(Nc2ccccc2F)sc1C(=O)c1ccccc1	50*	-14%	3%	-42%	17%	57*
Cc1onc(-c2ccccc2)c1C(=O)Nc1nc(-c2ccc(F)c(F)c2)cs1	18	-3%	?	-12%	-18%	69
CS(=O)(=O)N1N=C(c2ccco2)CC1c1ccco1 (stereo not drawn)	2	20µM*	-10%	17%	105%	9
O=C(NCCc1ccccc1)C(=O)NCC1OCCN1S(=O)(=O)c1ccc(F)cc1 (stereo not drawn)	0	-9%	23%	4%	31%	11
COc1cccc(/C=N/NC(=O)c2c(C)nc3ccc(Cl)cn23)c1O	-1	-21%	9.3µM*	-26%	2%	6
CC(=C\c1ccco1)/C=C1/SC(=S)N(CC(=O)O)C1=O	10	40µM*	30%	4%	-5%	15
Cc1cc2nc3c(nc2cc1C)CCCC3	59*	14%	96%	-4%	48%	108*
O=c1c(/C=N/Nc2ccccc2)c(Sc2nnnn2-c2ccccc2)nc2ccccn12	-3	?	-2%	7%	/	-22
CCn1ccc2cc(S(=O)(=O)N3CCCN(C(=O)Nc4ccccc4C(F)(F)F)CC3)ccc21	/	-4%	/	/	/	/
CCCCn1c(N)c(N(CCC(C)C)C(=O)CCN2C(=O)C3CC=CCC3C2=O)c(=O)[nH]c1=O (stereo not drawn)	/	4%	-7%	/	?	/
N#C/C(=C/Nc1ccccc1)c1ccsc1	27*	5%	96%	3%	77%	42*
COc1ccc(N(C(C)C(=O)NN=C2CCCC2)S(C)(=O)=O)cc1 (stereo not drawn)	10	7%	42%	/	1.9µM*	-11
Cc1oc(-c2ccc(Cl)cc2)nc1CSCC(=O)NC1CCN(Cc2ccccc2)CC1	-1	0%	24%	-5%	15µM*	-4
Cc1ccc(N2C(=O)C(CC(=O)Nc3ccccc3)N(CCC3=CCCCC3)C2=O)cc1 (stereo not drawn)	/	-13%	/	/	/	/
CCOC(=O)N1CCC(NC(=O)CSCc2nc(-c3ccc(OCC)cc3)oc2C)CC1	10	-35%	12µM*	-24%	-2%	8
CCc1ccc2c(c1)C1(NN=C(c3ccc(C)cc3)S1)C(=O)N2 (stereo not drawn)	24*	-28%	0.41µM*	2%	?	74*
Cc1ccc(NC(=O)c2c(C)nn(-c3ccccc3)c2Cl)cc1	35*	2%	11%	-16%	?	66*
CC(C)Nc1nc(-c2cccnc2)nc(-c2ccc(Cl)cc2)c1C#N	-8	-22%	0%[0.00184 µM]	-1%	2.3µM*	-13
Cc1cccc(/C=C/C(=O)c2ccc(N3CCOCC3)cc2)c1	14*	-22%	-3%	-7%	-55%	45*
Cc1nc2c(c(C)nn2-c2ccccc2)c(C)c1CCC(=O)Nc1ccc(F)cc1	/	7%	/	/	/	/
COc1ccccc1N1CCN(C2CCCN(Cc3cccc(O)c3)C2)CC1 (stereo not drawn)	0	-13%	?	-9%	1.2µM*	-3
CCC(C)(C)c1ccc(OCCCC[n+]2cccc(C)c2C)c(C(C)(C)CC)c1	-2	17%	0.83µM*	-61%	0.37µM*	-24
Cc1cccc2sc(N(CCN(C)C)C(=O)c3ccc4c(c3)OCCO4)nc12	/	-1%	/	/	/	/
CC(C)(C)C1CCCCC1NC(=O)c1ccncc1 (stereo not drawn)	0	8%	18%	-5%	0%	9
COc1ccc(NC(=O)C2CCN(C(=O)c3sc4nc[nH]c(=O)c4c3C)CC2)c(OC)c1	/	8%	/	/	/	/
